In PubChem BioAssay AID1851 (National Center for Advancing Translational Sciences (NCATS), 2009):
Hit rate of the full screen: of about 16,000 compounds, about 4,000 (25%) were called active. Not shown: some 26% with an inconclusive outcome. Calls follow the shape of the dose curve; as a rule, active = well fitted curve in the direction sought with a large enough effect; inconclusive = small, poorly fitted or top-dose-only effect, or effect the other way; inactive = no such curve, though single readings can be large or run the other way. The list is a sample of the results. Numbered stars: 1 amine (or outer) side, 2 acyl side, 3 side chain; on linkers, the order of the positions; unused ones are H or OH. Bridge positions count the residues as written; N and C are the ends. Square brackets hold non-standard residues; d marks the D form. Peptide text beside a SMILES is read from it. I, II: the chains in the order shown. Actinocin(9to1) = Cc1c2oc3c(C)ccc(C(=O)[*:1])c3nc-2c(C(=O)[*:2])c(N)c1=O; aThr = C[C@H](O)[C@H](N)C(=O)O; NMeV = CN[C@H](C(=O)O)C(C)C; Sar = CNCC(=O)O

Target: Cytochrome P450 2C9 (Homo sapiens) (UniProt P11712)
Sequence (P11712 whole entry, looked up): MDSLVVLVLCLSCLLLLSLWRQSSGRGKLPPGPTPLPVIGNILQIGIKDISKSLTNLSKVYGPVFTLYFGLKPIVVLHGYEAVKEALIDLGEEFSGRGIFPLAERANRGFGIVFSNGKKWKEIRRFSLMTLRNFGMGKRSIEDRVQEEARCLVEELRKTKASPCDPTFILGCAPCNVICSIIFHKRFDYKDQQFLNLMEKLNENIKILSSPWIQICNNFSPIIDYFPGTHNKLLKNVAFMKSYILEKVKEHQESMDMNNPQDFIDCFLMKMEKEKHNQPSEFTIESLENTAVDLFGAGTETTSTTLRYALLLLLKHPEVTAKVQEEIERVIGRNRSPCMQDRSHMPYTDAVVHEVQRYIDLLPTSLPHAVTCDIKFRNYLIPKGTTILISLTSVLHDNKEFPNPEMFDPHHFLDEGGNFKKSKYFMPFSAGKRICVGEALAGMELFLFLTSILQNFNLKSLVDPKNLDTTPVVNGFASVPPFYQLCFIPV
Experiment: Cytochrome panel assay with activity outcomes
Settings: recombinant CYP, pro-luciferin dealkylation, luminescence, p450-cyp2c9; series mostly up to 57.1 µM; activity, negative = inhibition: at the top concentration
% is scaled to controls: 0 for no effect and ±100 for the full control effect.

activity, negative = inhibition, inactive:
CN(C)CCCNC(=O)c1cc2c3ccccc3n(C)c2s1 -7.37%
Cn1cccc1C(=O)N1CCC[C@@]2(CCN(c3ccccn3)C2)C1 3.61%
CCCCNC(=O)[C@@H]1Cc2ccccc2N1C(=O)[C@H](N)CC 13.9%
COc1ccc2c3c([nH]c2c1)[C@H]1C[C@@H]2[C@@H](C[C@@H](O)[C@H](OC)[C@H]2C(=O)O)CN1CC3 4.43% [at 11.4 µM]
CC(C)[C@H](NC(=O)OC(C)(C)C)[C@@H](O)CC(=O)OC(C)(C)C 20.6% [at 11.4 µM]
Cc1cc(-c2ccc(Cl)cc2)oc(=O)c1NC(=O)c1ccccc1 -24.3%
CCCCCCCCCCCCCCCCCCc1ccc(C(=O)/C=C\C(=O)O)cc1 -7.99%
O=C(Nc1ccccc1)N1CC2(CCN(C(=O)c3ccco3)CC2)C1 8.02%
COc1ccc2nc(NC(=O)CSc3nnc(C)s3)sc2c1 -8.02%
CN(C)C(=O)c1ccc(-c2nccc(NCc3ccccc3)n2)cc1 -14% [at 2.29 µM]
C=CC(=O)NC(NC(=O)C=C)c1ccc(Br)cc1 18.3%
COc1ccc2c(C)cc(N3CCOCC3)nc2c1 11.4%
CCc1cc2c(nc1CC)CCN(CC/C(C)=N/O[C@@H](C)c1cc(-c3c(C)cc(C)cc3C)no1)C2 8.77% [at 11.4 µM]
Cc1ccccc1-c1ccc2ncnc(N3CCN(C)CC3)c2c1 20.6% [at 2.29 µM]
COc1ccc(-c2nc3cnc(Nc4cccc(OC)c4)nc3n(Cc3cccs3)c2=O)cc1 -0.306%
O=C(O)[C@@H]1[C@H](C(=O)O)[C@H]2C(=O)C=C[C@H]1N2Cc1ccccc1 4.11% [at 11.4 µM]
S=C(Nc1cccc(Cl)c1)NC1CCCCC1 8.71%
Cc1ccc(S(=O)(=O)NCc2ccccc2)cc1 -8.12%
CS(=O)(=O)N1CCC2(CC1)CN(C(c1ccccc1)c1ccccc1)C2 11.5%
CCCc1nnc(NC(=O)CCC(=O)NCc2ccccc2OC)s1 -27%
CN1CCN(c2ncc3ncc(=O)n(CCc4ccccc4)c3n2)CC1 -24.4%
CC1(C)Cc2c(sc3c2C(=O)N(c2ccccc2)C2=NCCN23)CS1 -14%
Cc1cc2cc(C=O)c(Cl)nc2cc1C -8.44%
CC1CCN(C(=O)CSc2nc3cccnc3n2C)CC1 -8.16%
O=C(c1cccc(F)c1)N1CCC2(CC1)CCN(c1ccc(-c3ccccc3)cc1)CC2 5.13%
CCNc1nc(NCC)nc(ON=C(C)C)n1 -8.7%
Cc1ccccc1-c1nc(NC2CCNCC2)c2ccccc2n1 10.8% [at 2.29 µM]
N=C(N)SCCc1ccc(CCSC(=N)N)cc1 12.5%
COc1cc(CC(=O)O)c(C(C)=O)cc1OC 3.54%
COCc1nc2c([nH]1)c(=O)n(C)c(=O)n2CC(C)C 2.72%
O=C(Nc1ccccc1)N1CCCC2(CCNCC2)C1 -8.65%
CN(C)c1ccc(-c2ccc3ncnc(NC4CC4)c3c2)cc1 4.64% [at 2.29 µM]
O=C(Nc1cccc2[nH]ncc12)c1ccc(F)cc1 -3.46%
O=C(O)[C@@H]1[C@@H](C(=O)NCc2ccccn2)[C@@H]2C=C[C@@H]1O2 1.33% [at 11.4 µM]
CC(C)C[C@H](NC(=O)[C@@H]1O[C@H]1C(=O)O)C(=O)NCCCCN=C(N)N 21.6%
CS(=O)(=O)Nc1cccc(-c2cncnc2-n2ccnc2)c1 10.1% [at 2.29 µM]
Cn1cccc1C(=O)N1CCC[C@@]2(CCN(c3ccncc3)C2)C1 -3.72%
Cc1cc([C@](C)(N)C(=O)O)ccc1P(=O)(O)O -9.49%
COc1ncc2nc(-c3cn(C)c4ccccc34)c(=O)n(Cc3ccc(F)cc3)c2n1 5.67%
COc1cccc(-c2nc(NCCNC(C)=O)c3ccccc3n2)c1 22.4% [at 2.29 µM]
CCCS(=O)(=O)N1CCCC(C(=O)NCCCOC(C)C)C1 (stereo not drawn) -21.8%
CC1CCCC(C)N1CC(O)COCC1COc2ccccc2O1 (stereo not drawn) -11.1%
O=C(NCCN1CCN(Cc2ccccc2)CC1)C1c2ccccc2C(=O)N2CCc3ccccc3C12 (stereo not drawn) -13.4%
Cc1c2oc3c(C)ccc(C(=O)N[C@@H]4C(=O)N[C@@H](C(C)C)C(=O)N5CCC[C@@H]5C(=O)N(C)CC(=O)N(C)[C@@H](C(C)C)C(=O)O[C@H]4C)c3nc-2c(C(=O)N[C@@H]2C(=O)N[C@@H](C(C)C)C(=O)N3CCC[C@@H]3C(=O)N(C)CC(=O)N(C)[C@@H](C(C)C)C(=O)O[C@H]2C)c(N)c1=O (I: [aThr]V[dP][Sar][NMeV] / II: [aThr]V[dP][Sar][NMeV]; ester I:1-I:C, II:1-II:C; linker I:N-II:N via Actinocin(9to1)) 11.9%
CC(C)CN(CC#N)CC(C)C 4.39% [at 11.4 µM]
CC1(C)C2([N+](=O)[O-])CN3CC1([N+](=O)[O-])CN(C2)C3c1ccccc1 (stereo not drawn) -20.9%
Cc1cc(C)nc(SCC(=O)Nc2ccccc2[N+](=O)[O-])n1 -21.1%
C[C@@]12CCC(=O)C=C1CC[C@@H]1[C@@H]2[C@H](O)C[C@]2(C)[C@@H]1CC[C@]2(O)C(=O)CO -1.37% [at 25.6 µM]
CCNc1ncc2nc(-c3ccccc3)c(=O)n(Cc3cccs3)c2n1 -29.9%

AC50, inactive:
CCc1c2c(nc3cccc(OC)c13)OC(CC)C2 (stereo not drawn)
CN(C)CCC=C1c2ccccc2C=Cc2ccccc21

AC50, active:
CCC(CC)C(=O)Nc1c2c(nn1-c1ccc(OC)cc1)CS(=O)(=O)C2 7.94 µM
CCCCC1(C)Nc2ccccc2-c2nc3ccccc3n21 (stereo not drawn) 12.6 µM
CCCC[C@@H]1C[C@H]1C(NC(=O)c1cccs1)c1ccc(Cl)cc1 (stereo partly drawn) 1 µM
COc1cc(NC(=O)c2cc(Cl)ccc2Cl)ccc1-c1cc2ccccc2oc1=O 4.47 µM
Cc1ccc(NC(=O)CCN2C(=O)c3ccncc3C2=O)cc1 14.1 µM
COc1ccc(NC(=O)CSc2nnc(C3CC3)n2-c2ccccc2)cc1 10 µM
COc1ccc(OCCn2c(C)c(/C=N/n3cnnc3)c3ccccc32)cc1 0.316 µM
CCNc1ncc2nc(CCc3ccccc3)c(=O)n(C)c2n1 12.6 µM
COCCn1c(=O)cnc2cnc(Oc3cccc(Cl)c3)nc21 15.8 µM
O=C(NCC1COc2ccccc2O1)C1C2C=CC3(CN(Cc4cccs4)C(=O)C13)O2 (stereo not drawn) 31.6 µM
Cc1ccccc1NC(=O)C(C)c1cccc(C(=O)c2ccccc2)c1 (stereo not drawn) 3.16 µM
CCOC(=O)N1CCN(C(=O)c2cccn3c(=O)c4cc(Cl)ccc4nc23)CC1 8.91 µM
CC(Oc1ccc(-c2ccccc2)c(F)c1)c1ccn(S(=O)(=O)c2ccc(Cl)cc2)n1 (stereo not drawn) 7.08 µM
CN(C)c1ncc2nc(CCc3ccccc3)c(=O)n(CCc3ccccc3)c2n1 12.6 µM
Cc1nn(Cc2c(F)c(F)c(F)c(F)c2F)c(C)c1NC(=O)c1cccc(COc2ccc(Cl)cc2)c1 2.82 µM
CO/N=C/c1ccc(N2CCN(C(=O)c3ccc(Cl)cc3Cl)CC2)c([N+](=O)[O-])c1 7.94 µM
O=C(Nc1ccccc1N1CCN(C(=O)c2ccc(Cl)cc2)CC1)c1cc(Br)ccc1Cl 3.98 µM
CC(=O)Nc1c(S(=O)(=O)c2ccccc2)c2nc3ccccc3nc2n1Cc1ccccc1 8.91 µM
COc1ccc(C(=O)Nc2scc(-c3ccc(Cl)cc3Cl)c2C(N)=O)cc1 0.631 µM
Cn1cccc1C(=O)N1CCC2(CCCN(c3ccccc3)C2)CC1 15.8 µM
CN1CCc2cc3c(cc2[C@@H]1[C@@H]1C(=O)Oc2c1ccc1c2OCO1)OCO3 12.6 µM
Cc1ccc(-n2c(C)cc(/C=C(\C#N)C(=O)NCC3CCCO3)c2C)cc1 (stereo not drawn) 17.8 µM
CN(C)CN1CSC(=S)N(CN(C)C)C1 3.16 µM
O=C(NC12CC3CC(CC(C3)C1)C2)C12CC3CC(C1)CC(n1cnc(Cl)n1)(C3)C2 12.6 µM
COc1cccc(NC(=O)c2oc3ccccc3c2NC(=O)c2ccc3c(c2)OCO3)c1 3.55 µM
CCc1cccc2c(-c3ccccc3)c3c(nc12)OCC3 12.6 µM
COc1cc(-c2nnc(SCC(=O)Nc3ccc4c(c3)OCCO4)o2)cc(OC)c1OC 1.41 µM
COc1cccc(-n2ccnc2SCC(=O)Nc2nccs2)c1 11.2 µM
COc1ccccc1NC(=O)C1=C(C)Nc2nc(-c3ccc(N(C)C)cc3)nn2C1c1ccncc1 (stereo not drawn) 8.91 µM
COC(=O)[C@@]1(Cc2ccccc2)[C@H]2c3cc(C(=O)N(C)C)n(Cc4c(CO)[nH]cc(C)c4=O)c3C[C@H]2CN1C(=O)c1ccccc1 0.631 µM
COCCN(C(=O)c1ccco1)c1nnc(-c2ccc(OC)cc2)s1 28.2 µM
CCOc1cc(C2CC(=O)c3c(ccc4ccccc34)N2)ccc1O (stereo not drawn) 3.16 µM
C/C(=N\Nc1nnc(-c2ccccc2)c(-c2ccccc2)n1)c1cccc([N+](=O)[O-])c1 20 µM
CCOC(=O)Cc1csc(NC(=O)CCCCCN2C(=O)c3ccccc3C2=O)n1 1.26 µM
C=CCn1c(=O)c2c(nc(Br)n2Cc2ccccc2Cl)n(C)c1=O 14.1 µM
O=c1ccn(-c2cccc(C(F)(F)F)c2)nc1-c1ccn(-c2ccccc2F)n1 10 µM
CCOc1ccc(OCC)c(-c2c(=O)n(OCc3ccc(C(C)(C)C)cc3)c3ccccc3[n+]2[O-])c1 6.31 µM
